TcdB GH inh: inhibitors of Clostridioides difficile toxin B glycohydrolase | P18177 | TcdB glycohydrolase enzymatic assay, plate reader | inhibition, % at 9.99 µM | 0.24% of 350,000 active | AID 652162; in the data active = inhibition above about 10%
DUSP3 inh: inhibitors of human VHR1 phosphatase (DUSP3); AID 1654; inhibition, % at 13.3 µM; P51452; recombinant VHR phosphatase, pNPP absorbance; 0.52% of 290,000 active; in the data active = inhibition above about 50%
PrPC TRFRET: inhibitors of human cell surface prion protein PrPC. AID 720596. inhibition, % at 13.8 µM. P04156. 0.43% of 370,000 active. TR-FRET read-out; in the data active = inhibition above about 24%; note: 0% = median of the test wells and 100% = reference compound wells
PrPC TRFRET cf: confirmation of inhibitors of cell surface human prion protein | shares compounds with PrPC TRFRET | cell surface PrPC level, TR-FRET | inhibition, % at 13.8 µM | 65% of 1,500 active; in the data active = inhibition above about 25%
LD9 cytotox: kills or reduces viability of LD9 cells in PrPc counter-screen. LD9 cells cytotoxicity, luminescence viability. shares compounds with PrPC TRFRET. 29% of 1,500 active. inhibition, % at 13.8 µM; in the data active = inhibition above about 9.5%
Starred values were filed as active, the others as inactive; nt = no result shown. Rows were chosen to be rich in hits. Some 0.82% of all compounds tested hit in one or more screens of this group.

SMILES	TcdB GH inh	DUSP3 inh	PrPC TRFRET	PrPC TRFRET cf	LD9 cytotox
COCC(=O)N(C)C[C@H]1Oc2cc(-c3ccc(C)cc3)ccc2S(=O)(=O)N([C@H](C)CO)C[C@@H]1C	3	nt	nt	nt	nt
CCCNC(=O)Nc1ccc2c(c1)OC[C@@H](C)N(CC1CCCC1)C[C@@H](C)[C@@H](OC)CN(C)C2=O	1	nt	nt	nt	nt
CC(C)NC(=O)N1[C@@H](CO)[C@@H](c2ccccc2)C12CN(C(=O)CN(C)C)C2	0	nt	nt	nt	nt
CCc1ccc(-n2c(=S)sc3c(=O)n(-c4ccccc4C)c(SCC(=O)O)nc32)cc1	-1	5	-7	nt	nt
COc1cccc(N=CC2=C(O)CC(C)(C)CC2=O)c1	1	3	3	nt	nt
COc1ccccc1CNC(=O)C[C@@H]1C[C@H]2c3cc(NS(=O)(=O)c4ccc(F)cc4)ccc3O[C@H]2[C@@H](CO)O1	0	nt	nt	nt	nt
CCN1CCN(CC(=O)N2N=C(c3cccs3)CC2c2ccc(OC)c(OC)c2)C(=O)C1=O (configuration not stated)	2	34	-17	nt	nt
COC(=O)C(C)Oc1ccc(Cc2ncc(C(F)(F)F)cc2Cl)cc1 (configuration not stated)	-1	nt	62*	0	-11
COc1ccc(C)cc1CN1C(=O)c2ccccc2C1=O	-1	53*	28*	-4	-5
O=C(Cn1cc(COc2ccc(Br)cc2)nn1)c1ccc(O)cc1	1	nt	13	nt	nt
CCC(CC)C(=O)Nc1c(C(=O)N2CCN(c3ccccc3)CC2)oc2ccccc12	2	13	-17	nt	nt
Cn1c(=O)cc(OCCCC(=O)Nc2cc(-c3cn[nH]c3)ccn2)c2ccccc21	nt	nt	35*	41*	24*
Clc1cccc(CNc2nc(-c3cccnc3)nc3ccccc23)c1	1	21	5	nt	nt
O=C(c1ccco1)N1CCN(C(=O)C2CCCO2)CC1 (configuration not stated)	nt	31	6	nt	nt
C=CCOc1ccc(C2NC(=S)NC(C)=C2C(=O)c2ccccc2)cc1OC (configuration not stated)	nt	5	43*	50*	-5
CO[C@H](C(=O)N(C)C[C@@H]1OCc2ccccc2-c2c(n(C)c3ccccc23)C(=O)N([C@@H](C)CO)C[C@@H]1C)c1ccccc1	1	nt	nt	nt	nt
O=C(Cc1ccncc1)NCC[C@@H]1CC[C@@H](NC(=O)C2CCCC2)[C@H](CO)O1	-1	nt	nt	nt	nt
Cc1cc(Br)cn2c(Cc3cccc(Cl)c3)c(-c3cccc(Cl)c3)nc12	0	nt	-7	nt	nt
CC1=C(O)C(=O)C=C2C1=CC=C1C2(C)CCC2(C)C3CC(C)(C(=O)O)CCC3(C)CCC12C (configuration not stated)	-2	nt	62*	89*	98*
Cc1ccc(S(=O)(=O)N(C)C)cc1NC(=O)c1cncc(Br)c1	4	-13	27*	21	-2
C=CCN1Cc2ccccc2C[C@@]2(COC(c3ccc(OCCCO)cc3)=N2)C1=O	5	nt	nt	nt	nt
CC(C)C(=O)NN(C(=O)c1ccccc1)c1ccccc1	0	27	3	nt	nt
O=C(N[C@@H]1CC[C@@H](CCNC(=O)c2ccccc2F)O[C@@H]1CO)c1cnccn1	-1	nt	nt	nt	nt
Cc1noc(C)c1NC(=O)N(C)C[C@H]1Oc2c(NC(=O)c3cnccn3)cccc2C(=O)N([C@H](C)CO)C[C@H]1C	0	nt	nt	nt	nt
Cc1ccc(S(=O)(=O)N2C(=O)CCC2C(=O)N2CCN(C)CC2)cc1 (configuration not stated)	nt	0	-6	nt	nt
SMILES	TcdB GH inh	DUSP3 inh	PrPC TRFRET	PrPC TRFRET cf	LD9 cytotox
O=C(NCc1ccccn1)[C@H]1[C@H](CO)[C@H]2Cn3c(cccc3=O)[C@@H]1N2CC1CCCC1	1	nt	nt	nt	nt
COc1ccc(S(=O)(=O)N(C)C[C@@H]2OCCCC[C@@H](C)Oc3ccc(NS(=O)(=O)c4c(C)noc4C)cc3C(=O)N([C@@H](C)CO)C[C@H]2C)cc1	0	nt	nt	nt	nt
COc1cc2ccccc2cc1C(=O)Nc1ccc(Cc2ccncc2)cc1	nt	23	30*	16	19*
C[C@@H]1CCCCO[C@@H](CN(C)S(=O)(=O)c2ccccc2)[C@@H](C)CN([C@@H](C)CO)C(=O)c2cc(NS(=O)(=O)c3cccs3)ccc2O1	1	nt	nt	nt	nt
COc1ccc2[nH]c3c(C)c4ccncc4c(C)c3c2c1	3	2	34*	34*	42*
CC(=O)Nc1ccc(Sc2ccc([N+](=O)[O-])o2)cc1	0	nt	69*	29*	22*
CCCC(=O)Nc1ccc2c(c1)OC[C@H](C)N(Cc1ccccc1F)C[C@H](C)[C@@H](OC)CN(C)C2=O	1	nt	nt	nt	nt
O=[N+]([O-])c1ccc(N2CCN(CC3CCCCC3)CC2)cc1	1	8	51*	-6	5
CCCc1nc(SCC(=O)Nc2nccs2)c2ccccc2n1	1	26	20	nt	nt
S=C(NCCc1ccccc1)N1CCn2cccc2C1c1cccnc1 (configuration not stated)	-1	2	32*	2	-4
C=C1C(=O)OC2CC3(C)OC3CCC(C)=CC(OC(C)=O)C12 (configuration not stated)	0	nt	5	nt	nt
C[C@H](CO)N1C[C@H](C)[C@H](CN(C)Cc2ccc(Oc3ccccc3)cc2)Oc2c(NS(C)(=O)=O)cccc2C1=O	-1	nt	nt	nt	nt
COc1ccc(O)c(CN2CCCC(N3CCN(c4ccccc4OC)CC3)C2)c1 (configuration not stated)	-3	21	2	nt	nt
CCN(CC)Cc1c(O)ccc2c(C)c(CC(=O)OC)c(=O)oc12	nt	36	2	nt	nt
COCC(=O)N[C@@H]1CC[C@H](CC(=O)NCc2ccccc2OC)O[C@H]1CO	-2	nt	nt	nt	nt
COC(=O)C(Cc1ccccc1)NC(=O)C(CC(C)C)NC(=O)OC(C)(C)C (configuration not stated)	nt	3	-1	nt	nt
COc1ccc(CCNc2ncnc3c2oc2ccccc23)cc1OC	1	23	27*	27*	20*
CCOC(=O)CNC(=O)CSc1nc(Cc2cccs2)nc2ccccc12	0	6	-3	nt	nt
CCOC(=O)N1CCN(S(=O)(=O)c2ccc(C(=O)NNc3nc4c(C)cc(C)cc4s3)cc2)CC1	1	11	25*	25*	4
CCCC#Cc1ccc2c(c1)O[C@H](CN(C)Cc1ccncc1)[C@@H](C)CN([C@@H](C)CO)S2(=O)=O	0	nt	nt	nt	nt
CCCNC(=O)N1CC2(CCN(C(=O)CC)CC2)c2c(n(C)c3cc(OC)ccc23)[C@H]1CO	0	nt	nt	nt	nt
C[C@H]1CN([C@@H](C)CO)C(=O)c2cc(NC(=O)Nc3ccc(C(F)(F)F)cc3)ccc2O[C@H]1CN(C)Cc1ccncc1	0	nt	nt	nt	nt
CSc1nc2ccc(NC(=O)c3cccs3)cc2s1	5	nt	25*	25*	0
CCOC(=O)CSc1nc(Cc2ccccc2)nc2ccccc12	2	26	64*	89*	-1
O=C(CSc1ncnc2ccccc12)NCCc1ccccc1	1	14	62*	79*	-8
SMILES	TcdB GH inh	DUSP3 inh	PrPC TRFRET	PrPC TRFRET cf	LD9 cytotox
COC(=O)C1=C(C)N(CC(C)C)C(=S)NC1c1cccc(OC)c1 (configuration not stated)	2	nt	-4	nt	nt
COc1ccc(O)c(/C=N/NS(=O)(=O)c2ccc(C)cc2)c1	2	12	-11	nt	nt
Cc1cc(NC(=O)C(C)Sc2nc(-c3cccs3)nc3ccccc23)no1 (configuration not stated)	0	nt	43*	102*	-4
C[C@@H]1CN([C@@H](C)CO)C(=O)c2cc(NC(=O)Cn3cnnn3)ccc2O[C@@H]1CN(C)Cc1ccc2c(c1)OCO2	0	nt	nt	nt	nt
Cc1ccc(S(=O)(=O)NCCCN2CCCC2)cc1	1	18	55*	-1	-10
CNc1ncc(C(=O)c2ccc(Cl)cc2)s1	nt	29	62*	78*	-9

From PubChem
